# Assay outcomes deposited in PubChem BioAssay by several laboratories.
# A selection: hits, their analogues and other compounds. The true share with any hit is near 0.82%.
# Mtb UGM inh: M. tuberculosis UGM enzyme inhibitors, primary screen, biochemical, fluorescence polarization, single point. UDP-galactopyranose mutase (Mycobacterium tuberculosis (strain ATCC 25618 / H37Rv)), …. purified UGM, fluorescence polarization probe displacement. 320,000 tested, 0.06% active. inhibition, % at 10 µM; in the data active = inhibition above about 10%, passing the limit was not always enough
# RecA intein inh: Mtb RecA intein splicing inhibitors, primary screen, biochemical, fluorescence, HTS | 290,000 tested, 0.75% active | cell-free RecA intein splicing | Protein RecA (Mycobacterium tuberculosis (strain ATCC 25618 / H37Rv)), P9WHJ3 | AID 2221, 2009 | inhibition, % (no concentration beside the values); in the data active = inhibition above about 30%;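 also: 0% = vehicle wells and 100% = reference inhibitor control wells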
# Mtb BioA inh: M. tuberculosis BioA enzyme inhibitors, primary screen, biochemical, plate reader, single point, HTS; inhibition, % at 9.99 µM; 7,8-diaminopelargonic acid synthase BioA (Mycobacterium tuberculosis); purified M. tuberculosis BioA enzyme; 360,000 tested, 0.096% active; in the data active = inhibition above about 40%
# FadD28 FP inh: inhibitors of FadD28 bisubstrate probe binding, primary screen, biochemical, fluorescence polarization, single point; Mycobacterium tuberculosis FadD28 fatty-acid-AMP ligase; AID 588549, 2011; inhibition, % at 12.5 µM; 360,000 tested, 0.22% active; in the data active = inhibition above about 8.5%, passing the limit was not always enough
# Y pestis TopoI: Yersinia pestis topoisomerase I inhibitors, primary screen, biochemical, cleavage product accumulation, plate reader, single point | Y. pestis Topo-I cleavage product accumulation | activity, % at 10 µM | 360,000 tested, 0.064% active; in the data active = activity above about 50%, passing the limit was not always enough
# Rv3671c inh: Rv3671c serine protease inhibitors, primary screen, biochemical, fluorescence polarization, M. tuberculosis H37Rv. inhibition, % at 5.96 µM. P9WHR9. 320,000 tested, 0.048% active; in the data active = inhibition above about 38%;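 also: extracellular domain of Rv3671c used as enzyme; 0% = enzyme with DMSO and 100% = no enzyme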
# Active calls of the source: *; . = no result shown.
SMILES,Mtb UGM inh,RecA intein inh,Mtb BioA inh,FadD28 FP inh,Y pestis TopoI,Rv3671c inh
O=C(NN1C(=O)/C(=C\c2ccc(O)c([N+](=O)[O-])c2)SC1=S)c1ccccc1Cl,2,10,5,15*,-1,5
O=C(c1cccs1)c1no[n+]([O-])c1C(=O)c1cccs1,11*,5,-1,-1,1,1
Cc1ccc(S(=O)(=O)Nc2ccc3c(c2)CC(=O)N([C@@H](C)CO)C[C@H](C)[C@H](CN(C)C(=O)NC(C)C)O3)cc1,.,.,0,.,.,.
CCCCN(CCCC)C(=O)C1(P(=O)(c2ccccc2)c2ccccc2)CCC1,-1,9,2,-12,55*,4
CO[C@@H]1CN(C)C(=O)c2cc(NC(=O)Nc3ccc(Cl)cc3)ccc2OC[C@H](C)N(C(=O)Nc2c(C)noc2C)C[C@@H]1C,.,.,-2,.,.,.
NNC(=S)Nc1cccc(-c2n[nH]c(=S)o2)c1,3,3,3,9.5*,-3,10
C[C@@H]1CN([C@@H](C)CO)C(=O)c2cc(NC(=O)CCC(F)(F)F)ccc2O[C@@H](C)CCCCO[C@H]1CN(C)Cc1ccc(C(F)(F)F)cc1,.,.,0,.,.,.
COc1ccccc1S(=O)(=O)N1CC[C@H]2[C@H](CO)Nc3ccc(-c4cccc(C#N)c4)cc3[C@H]21,.,.,20,.,.,.
Cc1c(C(=O)O)cccc1-c1ccc(/C=N/Nc2ccc(Br)cc2)o1,1,2,57*,17*,-6,7
O=C(O)c1ccccc1C1=Nc2ccc(O)cc2Oc2cc(O)ccc21,14*,-1,.,-1,-1,20
O=C(C[C@@H]1C[C@@H]2c3cc(NC(=O)CC4CC4)ccc3O[C@@H]2[C@@H](CO)O1)NCc1cc(F)ccc1F,.,.,-1,.,.,.
O=C(c1cc(-c2ccccc2Cl)nc2ccc(Br)cc12)N1CCN(c2ccccn2)CC1,-1,1,-1,-1,55*,-6
CC1(C)CC2(C)OC(=N)C1(C#N)C2(C#N)C#N (centres undefined),-4,45*,.,-3,2,-3
CC(=O)Nc1ccc2c(c1)C(=O)N(C)[C@@H]1CC[C@@H](CC(=O)NCC3CC3)O[C@H]1CO2,.,.,0,.,.,.
O=C(CN1CCOCC1)NCC[C@H]1CC[C@@H](NC(=O)Nc2ccc(C(F)(F)F)cc2)[C@H](CO)O1,.,.,0,.,.,.
Cc1ccc([N+](=O)[O-])cc1-c1ccc(/C=C(\C#N)c2[nH]nc(N)c2C#N)o1,0,.,-2,9.4*,8,-28
O=C(CSc1nc2ccccc2c(=O)[nH]1)Nc1ccc([N+](=O)[O-])cc1,2,.,1,-2,-5,-3
O=C(NC(=S)Nn1cnnc1)c1ccccc1Cl,13*,-2,.,0,-2,5
CC(Oc1cc2oc(=O)c3c(c2cc1Cl)CCCC3)C(=O)NCc1ccccn1 (centres undefined),-3,-3,10,-4,27,-5
CCSC(=O)CCCCCCCCCCCO,1,8,3,18*,38,-2
C[C@H](CO)N1C[C@H](C)[C@H](CN(C)Cc2ccc(-c3ccccc3)cc2)Oc2ccc(NC(=O)C3CC3)cc2C1=O,.,.,-3,.,.,.
COc1cc(/C=C2/C(=O)NN(c3ccc(Cl)cc3)C2=O)ccc1OC(=O)c1ccco1,2,10,.,9.3*,-5,1
CN(C)CCOc1ccc(/C(=C(/CCCl)c2ccccc2)c2ccccc2)cc1,.,33*,-1,-3,-2,-1
C[C@H]1CCCCO[C@H](CN(C)Cc2ccc(Cl)c(Cl)c2)[C@@H](C)CN([C@@H](C)CO)C(=O)c2cc(N(C)C)ccc2O1,.,.,-1,.,.,.
O=C(CCn1c(=O)oc2ccccc21)Nc1cccc(Cl)c1,-1,1,1,-4,-4,4
SMILES,Mtb UGM inh,RecA intein inh,Mtb BioA inh,FadD28 FP inh,Y pestis TopoI,Rv3671c inh
C[C@@H]1CN([C@H](C)CO)C(=O)c2cc(NC(=O)Nc3cccc4ccccc34)ccc2O[C@@H](C)CCCCO[C@@H]1CN(C)CC1CCCCC1,.,.,-4,.,.,.
O=C(O)c1cccc(-n2cccc2/C=C/[N+](=O)[O-])c1,1,-2,.,13*,-12,11
Cc1[nH]c2ccccc2c1/C=N/NC(=O)c1cccc(S(=O)(=O)Nc2ccccc2Cl)c1,3,2,-1,-1,-16,-6
COc1ccc(S(=O)(=O)N(C)C[C@@H]2OCCCC[C@@H](C)Oc3ccc(NC(=O)C4CCCCC4)cc3C(=O)N([C@H](C)CO)C[C@H]2C)cc1,.,.,-3,.,.,.
Nc1ccc2nc[nH]c2c1,-5,49*,.,3,-6,-6
COc1cc(/C=C2/C(=O)NN(c3ccc(Cl)c(Cl)c3)C2=O)cc([N+](=O)[O-])c1O,4,4,0,28*,-14,-2
Cc1nn(-c2ccccc2)c(Cl)c1C1C(C#N)=C(N)Oc2c1c(C)nn2-c1ccccc1 (centres undefined),3,12,-1,0,-6,8
C[C@@H]1CN([C@H](C)CO)C(=O)c2cc(NC(=O)CCN3CCOCC3)ccc2O[C@H]1CN(C)S(=O)(=O)c1cn(C)cn1,.,.,-2,.,.,.
CSCCC(NC(=O)COc1ccccc1)C(=O)N(C)Cc1c(F)cccc1Cl (centres undefined),.,.,0,-3,24,.
Cc1cc(NC(=O)C(C)SCC(=O)N(C)CC(=O)Nc2ccc(F)cc2)no1 (centres undefined),1,.,2,-1,101*,7
CN(C)C=NC(=O)c1cc(C(=O)c2ccccc2)c[nH]1,0,-1,.,-1,1,12
CC(C)CC(=O)NNC(=S)Nc1ccc(S(N)(=O)=O)cc1,-1,-2,2,-1,1,-10
CCc1cc(C(=O)c2ccc(OC)cc2)c(N)s1,1,1,4,1,1,6
Cc1ccc(-c2c(C)sc(NC(=O)C3C4CCC(O4)C3C(=O)O)c2C(=O)OC(C)C)cc1 (centres undefined),2,3,.,-3,26,2
COC(=O)c1c(NC(=O)/C=C/C(=O)O)sc(C)c1-c1ccc(C)cc1,-1,43*,29,-3,-7,-4
O=C(CN1CCN(S(=O)(=O)c2ccc(Cl)cc2)CC1)Nc1ccc2c(c1)OCCO2,0,4,0,-5,18,-5
Cc1noc(NS(=O)(=O)c2ccc(NC(=O)/C=C/c3ccc(C(C)C)cc3)cc2)c1C,3,6,0,26*,13,-6
Cc1ccc([N+](=O)[O-])cc1-c1[nH]c(-c2ccc(O)c(O)c2)nc1-c1ccccc1,-1,6,-1,13*,1,3
Cc1n[nH]c(=O)c2c(NC(=O)CSc3nnc(-c4ccco4)n3C)oc(C)c12,47*,.,-1,-1,4,-6
